Bioassay records (PubChem BioAssay)
KAT2A inh = GCN5L2 (KAT2A) acetyltransferase inhibition | AID 504327 | actives 0.21% (n = 390,000) | GCN5L2 HAT assay, ThioGlo1 CoA-SH fluorescence | Potency, µM (titrated, usually from 58.9 µM), without a hit: at the highest dose activity change, negative = inhibition, usual class: inhibitors; note: potency is the fitted concentration of half-maximal effect
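GCN5L2 (20 nM) in 50mM HEPES pH 7.5, 0.1mM EDTA, 0.01% Tween-20 preincubated 15 min with compounds at room temperature. Reaction started with H3(1-25) 75uM, acetyl-CoA 70uM, ThioGlo1 50uM; CoA-thiol fluorescence (Ex340/Em540) read at 0 and 20 min.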
Tb PGK inh = T. brucei PGK inhibition | AID 602233 | PGK/GAPDH coupled, Kinase-Glo luminescence, 60 min | Potency, µM (highest dose often 57.5 µM), without a hit: top-dose activity change, negative = inhibition, most hits filed as inhibitors | actives 0.043% (n = 380,000); note: potency is the fitted concentration of half-maximal effect; nearly all actives have a fitted effect of over 60% in size
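Luminescent ATP detection (Kinase-Glo Plus) follows a 60-minute room-temperature incubation, with wells lacking PGK as controls. Buffer: 100 mM TEA (pH 7.6), 5 mM MgCl2, 0.01% Tween-20. Coupling enzyme GAPDH (100 nM final) supplies unstable 1,3-BPG in-well.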
Pin1 inhibitor = human Pin1 inhibition | actives 0.009% (n = 390,000) | Q13526 | Potency, µM (doses to about 115 µM), inactives show at the top dose activity, negative = inhibition, usual class: inhibitors | Pin1 FP peptide displacement, HiFluor488, 10 min; active = well fitted inhibition curve with a large enough effect in the polarisation, with a control signal flat, not every such curve was filed as active; inconclusive = small, poorly fitted or top-dose-only effect, or effect the other way, or a change in a side signal; inactive = no such curve, though single readings can be large or run the other way; the % refers to the polarisation; note: potency is the fitted concentration of half-maximal effect
RGS4 inhibitor = inhibitors of human regulator of G protein signaling 4. P49798. Transcreener GDP fluorescence polarization, RGS4-accelerated GTP hydrolysis. Potency, µM (doses to about 114 µM), for the others: at the top dose activity change, negative = inhibition, most hits filed as inhibitors. actives 0.039% (n = 390,000). AID 504845; note: potency is the fitted concentration of half-maximal effect; nearly all actives have a fitted effect of over 75% in size
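MLSMR compounds (23 nl, pin-transferred) preincubated 10 min at room temperature with a 500nM (2x) first reagent, then RGS4 at 900nM (2x) plus Transcreener GDP mix added; fluorescence polarization (620/688 nm) read before and after 90 min at 30 °C.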
KCNH2 WT inh = inhibitors of human wildtype KCNH2 potassium channel; U2OS, BacMam KCNH2, thallium flux FluxOr; hits give low values; activity change, % at 1.84 µM; actives 0.37% (n = 340,000);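 active = maximum activity change below -70%; inconclusive = maximum activity change between -70% and -50%; inactive = maximum activity change above -50%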
Target sequence (Q12809 whole entry, looked up): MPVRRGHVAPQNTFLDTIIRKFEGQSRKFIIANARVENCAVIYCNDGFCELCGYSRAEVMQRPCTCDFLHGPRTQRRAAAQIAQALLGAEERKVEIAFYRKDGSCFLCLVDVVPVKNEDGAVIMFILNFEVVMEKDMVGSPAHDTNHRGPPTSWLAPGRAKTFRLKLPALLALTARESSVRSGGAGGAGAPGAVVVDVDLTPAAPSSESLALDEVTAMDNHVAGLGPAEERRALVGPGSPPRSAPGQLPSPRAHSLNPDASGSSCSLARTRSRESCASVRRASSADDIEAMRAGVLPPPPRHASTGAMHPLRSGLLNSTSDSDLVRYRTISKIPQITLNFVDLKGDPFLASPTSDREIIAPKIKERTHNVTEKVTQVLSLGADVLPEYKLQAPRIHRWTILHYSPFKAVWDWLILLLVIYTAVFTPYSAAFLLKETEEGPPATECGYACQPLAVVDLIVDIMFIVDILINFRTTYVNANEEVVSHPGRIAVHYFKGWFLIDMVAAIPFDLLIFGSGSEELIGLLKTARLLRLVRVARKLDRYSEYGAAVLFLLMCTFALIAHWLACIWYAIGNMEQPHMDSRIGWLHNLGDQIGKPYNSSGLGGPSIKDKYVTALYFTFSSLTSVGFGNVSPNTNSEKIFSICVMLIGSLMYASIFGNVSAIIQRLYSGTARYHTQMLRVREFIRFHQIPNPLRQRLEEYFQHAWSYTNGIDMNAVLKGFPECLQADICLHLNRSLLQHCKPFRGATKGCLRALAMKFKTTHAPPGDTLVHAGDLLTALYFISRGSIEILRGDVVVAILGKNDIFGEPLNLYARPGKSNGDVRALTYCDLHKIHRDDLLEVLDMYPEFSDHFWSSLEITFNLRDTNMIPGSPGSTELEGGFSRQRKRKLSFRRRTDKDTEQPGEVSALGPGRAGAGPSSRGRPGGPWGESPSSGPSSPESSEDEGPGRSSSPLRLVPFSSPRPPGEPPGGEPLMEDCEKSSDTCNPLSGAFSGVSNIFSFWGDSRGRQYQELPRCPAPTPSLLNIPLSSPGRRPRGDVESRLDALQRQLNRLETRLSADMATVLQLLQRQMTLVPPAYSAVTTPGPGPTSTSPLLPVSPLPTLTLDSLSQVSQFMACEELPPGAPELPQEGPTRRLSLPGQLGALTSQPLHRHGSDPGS
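U2OS cells transduced with wild-type KCNH2 virus are loaded with FluxOr dye for 45 min, and thallium flux is measured in kinetic reads before and after stimulation buffer. Rate constants are normalized to DMSO controls.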
KCNH2 3.1 inh = inhibitors of human KCNH2 3.1 potassium channel isoform. U2OS KCNH2 3.1, thallium flux FluxOr; hits give low values. activity change, % (tested at about 1.8 µM). actives 0.95% (n = 340,000);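 active = maximum activity change below -70%; inconclusive = maximum activity change from -70% to -50%; inactive = maximum activity change above -50%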;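 note: thallium influx rate constant from kinetic fluorescence after stimulation buffer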
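U2OS cells transduced with KCNH2 3.1 mutant virus (1.77 x 10^8 /mL, 4 h), plated overnight at 37 C, loaded 45 min with FluxOr dye plus Red40 quencher. Thallium flux rate constant from kinetic reads after stimulation buffer, normalised to controls.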
* marks the source's active call; other numbers are inactive results; i = inactive; ? = inconclusive; nt = no result shown; [ ] = dose if it differs, or a comment. Only some compounds are listed: those with a hit (about 1.2% of all), similar ones and a draw of the others. Unless noted, calls come from the whole dose curve; as a rule, active = well fitted curve in the direction sought with a large enough effect; inconclusive = small, poorly fitted or top-dose-only effect, or another doubt; inactive = no such curve, though single readings can be large; an effect the other way counts as inactive or inconclusive. % is set by controls: 0 for no effect and ±100 for the full control effect.

SMILES | KAT2A inh | Tb PGK inh | Pin1 inhibitor | RGS4 inhibitor | KCNH2 WT inh | KCNH2 3.1 inh
N#Cc1cccc(-c2nc(NCc3cccnc3)c3ccccc3n2)c1 | -7% | nt | nt | nt | nt | nt
CC1=C(C(=O)Nc2cccc(C(F)(F)F)c2)C2(CCCCCC2)OC1=O | -20% | i | 3% | -8% | nt | nt
O=C(CN1C(=O)c2cccc3cccc1c23)Nc1ccc2c(c1)OCO2 | 3.5µM* | 1% | 15% | -4% | 2 | -2
CN(C)c1ccc(/C=C(\NC(=O)c2ccccc2)C(=O)NCCCn2ccnc2)cc1 | -8% | -2% | 10% | -6% | 11 | -7
CN(C(=O)CSc1nc2ncccc2o1)c1ccc(F)cc1 | 1% | -8% | -2% | -10% | nt | nt
Cc1ccc(C(=O)CNc2ccc(Cl)cc2)cc1 | -18% | 3% | -2% | 17% | 13 | -79*
Cc1cc2n(n1)C(c1cn(-c3ccccc3)nc1C)Nc1ccccc1-2 (configuration not stated) | -3% | -9% | -2% | 21% | -125* | -136*
COc1ccc(C2=NN(C(=O)CN3CCCCC3)C(c3ccc(C)cc3)C2)cc1 (configuration not stated) | 3% | -5% | 8% | -21% | 5 | -3
Cc1ccc(S(=O)(=O)N(C)Cc2cc3cc(C)ccc3[nH]c2=O)cc1 | 2% | i | -13% | -3% | -3 | -117*
CC(=O)N(C1=C(Cl)C(=O)c2ccccc2C1=O)C1CCCCC1 | 32µM* | -1% | 0% | -141% | 2 | 3
CCCOc1ccc(N2C(=O)CC(N3CCN(c4ccc([N+](=O)[O-])cc4)CC3)C2=O)cc1 (configuration not stated) | ? | 5% | 15% | 16% | -16 | ?
CCNC(=S)N1CCN(c2ccc([N+](=O)[O-])cc2)CC1 | 1% | -7% | 9% | -27%[11.4 µM] | -1 | 5
O=C(CCC1N=C2c3ccccc3N=C(SCc3ccc(F)cc3)N2C1=O)N1CCN(c2ccccc2)CC1 (configuration not stated) | -5% | i | ? | 17% | nt | nt
COc1ccc(C(=O)N2CC(=O)Nc3ccc(C)cc3C2c2ccc(F)cc2)c(OC)c1 (configuration not stated) | -2% | i | 5% | 14% | nt | nt
COc1cc(CCc2ccccc2)c(C(=O)O)c(O)c1CC=C(C)C | nt | -25% | nt | 23% | 5 | -1
CCCn1c(N)c(C(=O)CN2CCN(S(=O)(=O)c3cccc(Cl)c3)CC2)c(=O)[nH]c1=O | 1% | -3% | 4% | 2% | ? | -73*
O=C(Cc1c(F)cccc1Cl)Nc1cccc(S(=O)(=O)NC2=NCCCCC2)c1 | -26% | -8% | -2% | -21% | 2 | -1
Cc1csc(N=Nc2ccc(N(C)C)cc2)[n+]1[O-] | nt | 16µM* | nt | nt | -6 | 3
CCOC(=O)C1(Cc2ccccc2C)CCCN(C(=O)COC)C1 (configuration not stated) | -8% | -1% | -9% | -1% | 7 | -107*
CCN(CC)S(=O)(=O)c1cccc(C(=O)N[C@H](C(=O)O)C(C)C)c1 | -20% | -3% | 0% | 2% | -170* | -3
O=C1OCCN1C(=O)[C@H]1[C@H](c2ccccc2)C(c2cccc(Cl)c2)=NN1c1ccc(Br)cc1 | 22µM* | 2% | 3% | 19% | 5 | 4
COC(=O)CSc1nnc(Cc2ccccc2)n1-c1ccc(C)cc1 | 2% | -1% | -1% | 0% | -3 | -98*
Cc1ccc(C)c(OCCCCN2CCNCC2)c1C | -1% | -1% | 4% | -12% | -1 | -88*
Cc1ccc2c(CC(=O)Nc3c(C(=O)c4ccc(F)cc4)oc4ccccc34)coc2c1C | 1% | 5% | 4% | 0% | nt | nt
CCC(=O)Nc1ccc(Nc2ccccc2)cc1 | -27% | -8% | -2% | -39% | -82* | 2
O=C(Nc1c(Cl)cc([N+](=O)[O-])cc1Cl)c1cc(Cl)ccc1O | nt | nt | 3% | -24% | nt | nt
Cc1ccc(-c2nc3ccccn3c2NCc2ccc3c(c2)OCO3)cc1 | -33% | -9% | 3% | 15% | -14 | -92*
COc1cccc(Nc2nc3ccc(C)cc3nc2-n2nc(C)cc2C)c1 | -9% | -8% | 4% | 4% | nt | nt
